Inconclusive results are not listed. Active and inactive are the calls of the source. Calls follow the shape of the dose curve; as a rule, active = well fitted inhibition curve with a large enough effect; inconclusive = small, poorly fitted or top-dose-only effect; inactive = flat fitted curve, though single readings scatter.
The molecules below were run against Ubiquitin carboxyl-terminal hydrolase 1 (Homo sapiens) (UniProt O94782) (assay: Inhibitors of USP1/UAF1: Pilot qHTS (AID 504865; also: nearly all actives have a fitted effect of over 35% in size;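 as to activity change, negative = inhibition: rhodamine fluorescence freed from ubiquitin-rhodamine substrate followed over time; top concentration of the series differs between compounds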)). Conditions: purified USP1/UAF1, Ub-rhodamine cleavage fluorescence; series mostly up to 114 µM; activity change, negative = inhibition: at the top concentration.
Summary of the method: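 1nM USP1/UAF1 + cpd, 15 min RT; start w/ Ub-Rho 150nM final; kinetic FL 480/540 nm, 6 reads q60 s. Buffer 50mM HEPES pH 7.8, 0.5mM EDTA, 1mM TCEP, 0.01% Tween-20, 0.1 mg/ml BSA.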
% is scaled to controls: 0 for no effect and ±100 for the full control effect; potency is read from the fitted curve at half-maximal effect.

Chain of Ubiquitin carboxyl-terminal hydrolase 1 (Homo sapiens) (O94782 whole entry, looked up): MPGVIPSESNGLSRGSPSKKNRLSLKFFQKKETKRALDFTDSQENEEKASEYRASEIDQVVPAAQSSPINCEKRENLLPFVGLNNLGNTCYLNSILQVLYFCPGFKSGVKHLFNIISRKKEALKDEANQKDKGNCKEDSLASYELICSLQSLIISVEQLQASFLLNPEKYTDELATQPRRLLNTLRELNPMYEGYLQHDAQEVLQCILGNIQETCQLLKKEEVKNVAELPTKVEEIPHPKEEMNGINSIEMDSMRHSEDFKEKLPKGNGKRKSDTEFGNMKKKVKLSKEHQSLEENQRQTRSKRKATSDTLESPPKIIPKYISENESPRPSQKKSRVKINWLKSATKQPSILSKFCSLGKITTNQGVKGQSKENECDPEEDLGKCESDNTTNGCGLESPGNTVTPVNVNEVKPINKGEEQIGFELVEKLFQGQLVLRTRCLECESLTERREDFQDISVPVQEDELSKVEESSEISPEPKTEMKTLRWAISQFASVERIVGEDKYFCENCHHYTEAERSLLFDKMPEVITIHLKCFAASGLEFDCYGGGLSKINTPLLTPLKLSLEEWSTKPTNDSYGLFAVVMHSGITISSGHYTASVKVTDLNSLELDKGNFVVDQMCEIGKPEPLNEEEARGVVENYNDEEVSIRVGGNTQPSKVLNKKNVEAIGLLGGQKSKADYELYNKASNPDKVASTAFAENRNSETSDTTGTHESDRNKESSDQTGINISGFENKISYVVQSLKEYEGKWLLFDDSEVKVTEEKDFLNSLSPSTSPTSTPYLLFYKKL

Structure (SMILES) | activity change, negative = inhibition | Potency
Cc1cccc(Nc2ncccc2C(=O)O)c1C | -10.3% (inactive) | –
O=C(/C=C/c1cccc(F)c1)NC1CC1 | -4.5% (inactive) | –
CC1CCCCN1CCCOC(=O)c1ccccc1 (stereo not given) | -7.03% (inactive) | –
Cc1ccc(C(C)(C)c2ccc(C)cc2)cc1 | -9.44% (inactive) | –
CC(C)(Oc1ccc(C2CCCc3ccccc32)cc1)C(=O)O (stereo not given) | -3.14% (inactive) | –
CN(Cc1ccccc1)Cc1ccccc1 | -7.11% (inactive) | –
c1ccc(-n2cnnn2)cc1 | -1.92% (inactive) | –
CC(C)(COP(=O)(O)OP(=O)(O)OC[C@H]1O[C@@H](n2cnc3c(N)ncnc32)[C@H](O)[C@@H]1OP(=O)(O)O)C(O)C(=O)NCCC(=O)NCCS (stereo not given in full) | -6.74% (inactive) | –
CC(=O)NCCCS(=O)(=O)O | -9.11% (inactive) | –
CC1CC(O)CC(C)(C)C1 (stereo not given) | -5.89% (inactive) | –
FC(F)OC(Cl)C(F)(F)F (stereo not given) | -4.77% (inactive) | –
CN(C)C(=O)CCSC(SCCC(=O)O)c1cccc(/C=C/c2ccc3ccc(Cl)cc3n2)c1 (stereo not given) | – | 50.1 µM (active)
O=C(O)CCC/C=C\C[C@@H]1[C@@H](/C=C/[C@@H](O)COc2cccc(Cl)c2)[C@H](O)C[C@@H]1O | -0.0641% (inactive) | –
CCc1ccc(S(=O)(=O)O)cc1 | -0.467% (inactive) | –
CCCC(=O)O | -5.79% (inactive) | –
CC(=O)Nc1c(I)c(C(=O)O)c(I)c(N(C)C(C)=O)c1I | -10.7% (inactive) | –
CC/C=C\C/C=C\C/C=C\C/C=C\C/C=C\C/C=C\CCC(=O)O | – | 50.1 µM (active)
CS(=O)(=O)OCC(O)C(O)COS(C)(=O)=O (stereo not given) | 2.25% (inactive) | –

Structure (SMILES) | activity change, negative = inhibition | Potency
CO[C@H]1C[C@@H]2CC[C@@H](C)[C@@](O)(O2)C(=O)C(=O)N2CCCC[C@H]2C(=O)O[C@H]([C@H](C)C[C@@H]2CC[C@@H](OC(=O)C(C)(CO)CO)[C@H](OC)C2)CC(=O)[C@H](C)/C=C(\C)[C@@H](O)[C@@H](OC)C(=O)[C@H](C)C[C@H](C)/C=C/C=C/C=C/1C | -3.32% (inactive) | –
CNC(=O)[C@H](Cc1c[nH]c2ccccc12)NC(=O)[C@@H](CC(=O)NO)CC(C)C | -2.14% (inactive) | –
CC(C)[C@H](N)C(=O)OCC(CO)OCn1cnc2c(=O)[nH]c(N)nc21 (stereo not given in full) | -0.11% (inactive) | –
COC(=O)[C@@H](N)CS | 4.74% (inactive) | –
O=C1c2ccccc2CN2C(=O)c3ccccc3CN12 | -8.04% (inactive) | –
C=Cc1ccc(S(=O)(=O)O)cc1 | -0.238% (inactive) | –
O=C(O)[C@H]1C(=CCO)O[C@H]2CC(=O)N12 | -2.82% (inactive) | –
COc1ccc(-c2noc(CC(=O)O)c2-c2ccc(OC)cc2)cc1 | -9.77% (inactive) | –
CNC(=O)c1c(I)c(C(=O)NCC(=O)Nc2c(I)c(C(=O)O)c(I)c(C(=O)NCCO)c2I)c(I)c(N(C)C(C)=O)c1I | 2.45% [at 54.9 µM] (inactive) | –
CCN(CC)C(=O)c1cccnc1 | -4.35% (inactive) | –
CC(=O)Nc1ccc(OC(=O)c2ccccc2O)cc1 | -4.53% (inactive) | –
O=P(O)(O)OC[C@H](O)CO | 2.45% (inactive) | –
FCOC(C(F)(F)F)C(F)(F)F | 3.06% (inactive) | –
COc1ccc(/C=C/C(=O)O)cc1 | -7.63% (inactive) | –
CC(C)CCC[C@@H](C)[C@H]1CC[C@H]2[C@@H]3CC[C@@H]4C[C@H](O)CC[C@]4(C)[C@H]3CC[C@]12C | -1.59% (inactive) | –
CC(CCc1ccc(O)cc1)NCC(O)c1ccc(O)cc1 (stereo not given) | -3.83% (inactive) | –
Cc1cc(=O)c(C(=O)N[C@@H](C(=O)N[C@@H]2C(=O)N3C(C(=O)O)=C(CSc4nnnn4C)CS[C@H]23)c2ccc(O)cc2)c[nH]1 | 2.08% (inactive) | –
